Screening results as filed in PubChem BioAssay.
Compounds with a hit are over-represented: about 19% of the library has one in this group of screens.
TDP1 cell CPT: growth inhibition of DT40 Tdp1-/-;hTDP1 cells with camptothecin (screen for TDP1 inhibitors) | chicken DT40 Tdp1-/-;hTDP1 cells + 20 nM CPT, ATP luminescence, 48 h | Potency, µM (doses to about 46.2 µM), inactives show at the highest dose activity change, negative = growth inhibition, usual class: inhibitors | 420,000 compounds, 12% hits | AID 686979; further: potency means the concentration at half of the fitted maximal effect; nearly all actives have a fitted effect of over 55% in size
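Cell growth measured by CellTiter-Glo luminescence after a minimum 48 h, 37 C compound exposure with 20 nM CPT in Tdp1-knockout DT40 cells stably expressing hTDP1, seeded 400/well; qHTS titration format.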
IL1B secr inh: blocks inflammasome-driven IL-1 beta release; 360,000 compounds, 4.7% hits; activity change, % at 57.5 µM; THP-1 LPS/ATP IL-1B secretion, AlphaLISA, 16 h; hits give low values; AID 743279; in the data active means activity change below about -50%; inconclusive means mostly about -30% to -49%
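Secreted IL-1B measured by AlphaLISA bead assay after 16 h compound exposure of THP-1 cells; compounds (final up to 57.5 uM) added 1 h before LPS (250 ng/mL) and ATP (1.25 mM) stimulation; lower signal means less secretion.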
TDP1 cell noCPT: qHTS for Inhibitors of human tyrosyl-DNA phosphodiesterase 1 (TDP1): qHTS in cells in absence of CPT; DT40 Tdp1-/- hTDP1 cells, no CPT, ATP luminescence, 48 h; Potency, µM (highest dose often 46.2 µM), for the others: at the highest dose activity change, negative = growth inhibition, actives largely listed as inhibitors; 420,000 compounds, 15% hits; AID 686978, 2013; further: potency means the concentration at half of the fitted maximal effect; nearly all actives have a fitted effect of over 55% in size
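Stably hTDP1-transfected Tdp1-null chicken DT40 cells were treated with library compounds minus camptothecin and grown for at least 48 hr at 37 °C, after which cellular ATP was quantified by luminescence.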
Giardia kill: kills Giardia lamblia | activity change, % at 7.66 µM, hits read low | Giardia lamblia trophozoite viability | 340,000 compounds, 0.15% hits | AID 540267; in the data active means activity change below about -80%; inconclusive means between about -30% and that limit;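 further: parasites exposed to compound for two days anaerobically before the ATP read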
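ATP-content bioluminescence gauges trophozoite survival. Cells (100/well) receive compound and incubate anaerobically for 48 hrs at 37 deg C; detection reagent follows for 15-30 min at room temperature.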
TDP1 inh: TDP1 (human) enzyme inhibition. Potency, µM (top dose mostly 130 µM), without a hit: at the top dose activity change, negative = inhibition, hits mostly inhibitors. AID 485290. recombinant TDP1, AlphaScreen DNA substrate cleavage. Q9NUW8. 350,000 compounds, 0.28% hits; further: potency means the concentration at half of the fitted maximal effect; nearly all actives have a fitted effect of over 40% in size
Target sequence (Q9NUW8 whole entry, looked up): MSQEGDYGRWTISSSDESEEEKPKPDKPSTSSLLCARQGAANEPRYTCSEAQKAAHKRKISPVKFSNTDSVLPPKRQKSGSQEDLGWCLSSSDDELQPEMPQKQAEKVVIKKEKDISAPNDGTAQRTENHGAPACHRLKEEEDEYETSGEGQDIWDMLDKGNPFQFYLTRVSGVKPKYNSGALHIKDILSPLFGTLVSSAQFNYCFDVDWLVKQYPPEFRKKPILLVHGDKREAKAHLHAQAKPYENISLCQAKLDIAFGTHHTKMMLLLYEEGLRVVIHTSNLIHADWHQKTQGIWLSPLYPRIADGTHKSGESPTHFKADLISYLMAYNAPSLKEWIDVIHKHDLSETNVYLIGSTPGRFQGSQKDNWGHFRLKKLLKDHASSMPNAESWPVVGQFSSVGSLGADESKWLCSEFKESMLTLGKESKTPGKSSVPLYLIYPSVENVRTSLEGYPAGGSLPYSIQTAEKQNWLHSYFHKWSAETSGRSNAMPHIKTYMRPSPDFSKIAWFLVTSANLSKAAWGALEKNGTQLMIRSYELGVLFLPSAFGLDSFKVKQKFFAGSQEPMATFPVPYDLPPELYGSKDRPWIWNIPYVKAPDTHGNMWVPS
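Signal: AlphaScreen proximity between streptavidin donor and anti-FITC acceptor beads on intact substrate. Reaction: Tdp1 1 nM, substrate 15 nM final, 5 min RT after 15 min compound preincubation.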
ELG1 DNA repair: blocks ELG1-dependent DNA repair in HEK293T cells; HEK293T ELG1-luciferase reporter, luminescence, 16 h; DNA damage induced by 5-fluorouridine; 330,000 compounds, 2.3% hits; Potency, µM (top dose mostly 46.1 µM), for inactives: at the highest dose activity change, negative = inhibition, hits mostly inhibitors; further: potency means the concentration at half of the fitted maximal effect; nearly all actives have a fitted effect of over 55% in size
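Overnight (16 hr) co-exposure of 2,000 cells/well to 5-fluorouridine and compound at 37 °C preceded detection. Luciferase was quantified via ONE-Glo luminescence; loss of signal denotes inhibition.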
Active calls of the source: *; i = inactive; ? = inconclusive; · = no result shown; [ ] = dose if it differs, or a comment. Unless noted, the call rests on the fitted dose curve; in most records, active means well fitted curve in the direction sought with a large enough effect; inconclusive means small, poorly fitted or top-dose-only effect, or another doubt; inactive means no such curve, though single readings can be large; an effect the other way counts as inactive or inconclusive. On the % scale 0 is the no-effect control and ±100 the full control effect.

SMILES | TDP1 cell CPT | IL1B secr inh | TDP1 cell noCPT | Giardia kill | TDP1 inh | ELG1 DNA repair
O=C(O)c1ccc(S(=O)(=O)N(Cc2ccccc2)Cc2ccccc2)cc1 | -6% | -4 | 24% | -16 | · | 0%
Cc1ccc(S(=O)(=O)N2CCN(C(=O)c3cccs3)CC2)cc1C | -23% | -7 | ? | 0 | 5% | ?
OC(c1ccc(F)c(F)c1)c1nc(-c2ccccc2)cs1 (stereo unspecified) | ? | -2 | ? | · | · | ·
C[C@H](NC(=O)[C@@H](N)Cc1ccc(O)cc1)C(=O)NCC(=O)N[C@H]1CSSC[C@@H](C(=O)O)NC(=O)[C@H](CO)NC(=O)[C@H]([C@@H](C)O)NC(=O)[C@H](Cc2ccccc2)NC(=O)[C@H]([C@@H](C)O)NC(=O)[C@H](CCCCN)NC(=O)[C@@H](Cc2c[nH]c3ccccc23)NC(=O)[C@H](Cc2ccccc2)NC(=O)[C@H](Cc2ccccc2)NC(=O)[C@H](CC(N)=O)NC(=O)[C@H](CCCCN)NC1=O | · | · | · | · | 9% | ·
CCCCNc1ccc(C(=O)OCCOCCOCCOCCOCCOCCOCCOCCOCCOC)cc1 | ? | -25 | -18% | 8 | 4%[56.1 µM] | -2%
COc1cc(C(=O)Nc2ccc(NC(=O)C3CCCCC3)nc2)cc(OC)c1OC | ? | -1 | 18µM* | 10 | 1% | -6%
CCOC(=O)C1(CC2CCCCO2)CCN(Cc2cc3ccccc3[nH]2)CC1 (stereo unspecified) | ? | -91* | 16µM* | -10 | 0% | ?
O=C(CC1CCCC1)Nc1ccc2c(c1)CCC2 | ? | -1 | ? | 4 | 4% | ?
Cc1nnc(NC(=O)c2sc3ccccc3c2Cl)s1 | -6% | 0 | ? | -84* | 4% | ?
Cc1ccccc1CCNC(=O)c1ccc2c(c1)c(C)c(C)n2Cc1ccccc1 | 18µM* | · | ? | · | 13% | ·
CCc1ccccc1NC(=O)Cn1nc(C(F)(F)F)cc1C1CC1 | -8% | 5 | -23% | -5 | 3% | 5%
CC(C)(CN1CCC(Cc2ccccc2)CC1)NS(=O)(=O)c1ccccc1 | 21µM* | ? | ? | 0 | · | ?
c1ccc(Nc2nc(N3CCCCC3)nc(N3CCCCC3)n2)cc1 | ? | -11 | ? | -8 | 1% | -25%
CC(C)c1ccc(/C=C2\SC(=O)N(CC(=O)NCCCn3ccnc3)C2=O)cc1 | ? | -1 | 15µM* | -29 | 9% | ?
OC(CNCc1ccco1)COc1ccccc1 (stereo unspecified) | 1.2µM* | 7 | -41% | -6 | 3% | 5%
COC(=O)[C@H](COC(C)(C)C)NC(=O)O[C@H]1C(=O)c2ccc(OC)cc2O[C@@H]1c1ccc2c(c1)OCO2 | · | · | · | · | 4% | ·
CCOc1ncccc1C(=O)OCC(=O)NCc1ccccc1 | 5% | 9 | 13% | -3 | 1% | -2%
C(=N\c1nc2ccccc2n1CCN1CCOCC1)/c1cccs1 | 9% | 13 | -4% | -24 | 4% | 1%
CCOc1ccc(N(CC(=O)Nc2cccc(OC)c2)S(=O)(=O)c2c(C)noc2C)cc1 | 13µM* | 17 | 18µM* | 3 | 1% | ?
O=C(NC(=S)Nc1ccccc1N1CCOCC1)c1ccc(-c2cc(Cl)ccc2Cl)o1 | ? | 13 | 23µM* | -16 | 2% | -20%
Cc1cccc(C(=O)NNC(=O)c2ccccc2C)c1 | 1% | -7 | 0% | -27 | 8% | ?
O=C(C1CCCN(S(=O)(=O)c2ccc(F)cc2)C1)N1CCCCCC1 (stereo unspecified) | 12µM* | 11 | 8.2µM* | 20 | 4% | -3%
COc1ccc(C(=O)OCC(=O)Nc2c(C)cccc2C)c(OC)c1OC | 0% | 8 | ? | 3 | · | ?
CCCN(CCC)CCCNC(=O)c1nn(-c2cccc(OC)c2)c(=O)c2ccccc12 | ? | -24 | -2% | -16 | -1% | 6%
O=C(CSc1nnc(COc2cccc3cccnc23)o1)c1ccc(F)cc1 | 4.1µM* | -3 | 4.1µM* | 16 | 0% | ?
SMILES | TDP1 cell CPT | IL1B secr inh | TDP1 cell noCPT | Giardia kill | TDP1 inh | ELG1 DNA repair
O=C(CSc1ccc2ccccc2n1)N/N=C/c1ccccc1O | 5.2µM* | 299 | 5.8µM* | 13 | · | 16µM*
Cc1ccc(C2c3[nH]c4ccccc4c3CCN2C(=O)CSc2ccccc2)cc1 (stereo unspecified) | ? | · | ? | · | 5% | ·
CC1(C(=O)NCc2cccc3ccccc23)CCN1Cc1cc2ccccc2o1 (stereo unspecified) | ? | -16 | ? | · | · | ·
CC(=O)c1ccc(NC(=O)COC(=O)c2ccccc2N=Nc2ccc(N(C)C)cc2)cc1 | ? | ? | 21µM* | ? | 2% | -28%
COc1ccc(NC(=O)c2sc3nc(C)c(C(=O)Nc4ccc(C)cc4C)c(-c4cccs4)c3c2N)cc1 | -24% | · | -24% | · | 0% | ·
CCOC(=O)N1CCC2(CC1)C(C#N)=C(N)Oc1c2c(C)nn1-c1cccc(Cl)c1 | 16µM* | -6 | 18µM* | 10 | 9% | -1%
O=C(NCc1ccccc1)C(c1ccc(-c2ccccc2)cc1)n1c(=O)c(-c2ccco2)nc2ccccc21 (stereo unspecified) | ? | -3 | ? | · | · | ·
Cc1nn(Cc2ccc(F)cc2)c2sc(C(=O)Nc3ccc(N4CCOCC4)cc3N3CCOCC3)cc12 | 8.2µM* | -26 | 7.3µM* | -2 | 10% | 18µM*
C[C@H]1Cc2c(-c3ccccc3)nc3c(c2CO1)CN(C(=O)c1cc(I)ccc1F)CC3 | · | · | · | · | 9%[12.3 µM] | ·
Cc1cc(C)cc(NC(=O)c2cccc(N3CCCS3(=O)=O)c2)c1 | 15µM* | · | ? | · | -3% | ·
CC(NC(=O)c1cc(COc2c(F)cccc2F)on1)c1cnn(-c2ccccc2)c1 (stereo unspecified) | ? | ? | -39% | 7 | 2% | ?
O=C(O)c1ccc(N/N=C/c2ccc(-c3ccc(Cl)cc3Cl)o2)cc1 | 16µM* | 4 | ? | 8 | 1% | ?
Cc1cccc(-c2cnc(C(O)c3ccc(Cl)cc3C)[nH]2)c1 (stereo unspecified) | ? | -8 | 18µM* | · | · | ·
COC(=O)C[C@@H]1C=C[C@@H](NC(=O)c2ccccc2F)[C@@H](CO)O1 | -5% | 10 | 11% | · | · | ·
COc1ccc(C(=O)N/C(=C\c2cn(S(=O)(=O)N(C)C)c3ccccc23)C(=O)N2CCN(C)CC2)cc1OC | -32% | -17 | ? | · | · | ·
Nc1c(C(=O)NCc2ccccc2)c2nc3ccccc3nc2n1CCCN1CCOCC1 | ? | -29 | -80% | -8 | -8% | 21µM*
O=C(Cc1csc(Nc2nc(=S)[nH]c3ccccc23)n1)NCc1ccccc1Cl | 21µM* | 18 | 4.6µM* | -7 | 10% | 7%
Cc1ccccc1-c1cccc([C@@H]2C[C@H]3[C@H](CON3C)CN2S(=O)(=O)c2ccccc2C)c1 | ? | -12 | 21µM* | 18 | · | ·
